The supplement of paper PMC10849652
About 7,900 targets were measured; listed, in parts, are those with a hit and a random draw of the rest. About 0.6% of all pairs of compound and target were hits. Values without a mark were called inactive.

Columns and labels:
Assay in all cases: log2 fold change, soluble protein after heating vs DMSO (PISA); higher = thermal stabilisation; K562 cells, 10 uM, 30 min; active = over 0.2 and 3.5 SD of the protein, either way, in both replicates (recomputed)
erlotinib = compound: C#Cc1cccc(Nc2ncnc3cc(OCCOC)c(OCCOC)cc23)c1 [erlotinib]
In short: (§1)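 Values are thermal stability changes relative to control samples and are taken from duplicates. They are stated as log2 fold changes. Before quantification by TMTpro 16plex LC-MS/MS with equalised channel sums, K562 cells at 2×10^6 cells/mL were treated with 10 μM compound for 30 min, heated in aliquots for 3 min across 48°C-58°C, pooled, extracted in PBS with 0.5% NP-40 at 4°C, and centrifuged at 21,000xg for 90 min to give the soluble supernatant.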

[1] = compound: C/C(=N\NC(=O)C1=CC(=CC=C1)S(=O)(=O)N2CCOCC2)/C3=C(C=CC(=C3)Cl)O
In short: as §1

[2] = compound: C1=CC(=C(C=C1Cl)C2=NC3=NC=CN=C3C(=N2)NC4=CC=NC=C4)F
In short: as §1

[3] = compound: C1=CC(=CC=C1C2=NC3=C(N2)C=C(C=C3)C(=O)N)OC4=CC=C(C=C4)Cl
In short: as §1

[4] = compound: C1=CC2=C(C=CC(=C2)/C=C\3/C(=O)NC(=NCC4=CC=CS4)S3)N=C1
In short: as §1

[5] = compound: C1=CC2=NC=CN=C2C=C1/C=C/3\C(=O)NC(=O)S3
In short: as §1

[6] = compound: C1=CC=C(C=C1)C2=NC(=C(N2)C3=CC=NC=C3)C4=CC(=C(C=C4)Cl)O
In short: as §1

[7] = compound: C1=CC=C2C(=C1)C3=NNC4=CC=CC(=C43)C2=O
In short: as §1

[8] = compound: C1CCN(C1)C(=O)NC2=CC=CC(=C2)NC3=NC=C(C(=N3)NCCC4=CN=CN4)Br
In short: as §1

[9] = compound: C1CN(CCC1(CC2=CC=C(C=C2)Cl)N)C3=NC=NC4=C3C=CN4
In short: as §1

Sequence of UniProt O00220 (O00220 whole entry, looked up): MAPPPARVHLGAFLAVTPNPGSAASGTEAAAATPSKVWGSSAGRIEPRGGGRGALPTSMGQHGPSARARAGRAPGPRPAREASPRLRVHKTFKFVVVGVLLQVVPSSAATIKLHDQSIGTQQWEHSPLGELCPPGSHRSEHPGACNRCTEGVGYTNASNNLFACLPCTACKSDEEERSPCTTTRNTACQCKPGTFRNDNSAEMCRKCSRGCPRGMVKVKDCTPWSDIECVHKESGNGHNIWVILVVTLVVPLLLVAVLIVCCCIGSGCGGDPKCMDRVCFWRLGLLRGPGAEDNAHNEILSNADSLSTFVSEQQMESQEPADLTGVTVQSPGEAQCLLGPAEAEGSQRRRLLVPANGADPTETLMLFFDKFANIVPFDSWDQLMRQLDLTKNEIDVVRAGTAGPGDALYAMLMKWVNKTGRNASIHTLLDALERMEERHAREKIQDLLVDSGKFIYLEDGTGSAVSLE
Sequence of UniProt Q7Z7E8 (Q7Z7E8 whole entry, looked up): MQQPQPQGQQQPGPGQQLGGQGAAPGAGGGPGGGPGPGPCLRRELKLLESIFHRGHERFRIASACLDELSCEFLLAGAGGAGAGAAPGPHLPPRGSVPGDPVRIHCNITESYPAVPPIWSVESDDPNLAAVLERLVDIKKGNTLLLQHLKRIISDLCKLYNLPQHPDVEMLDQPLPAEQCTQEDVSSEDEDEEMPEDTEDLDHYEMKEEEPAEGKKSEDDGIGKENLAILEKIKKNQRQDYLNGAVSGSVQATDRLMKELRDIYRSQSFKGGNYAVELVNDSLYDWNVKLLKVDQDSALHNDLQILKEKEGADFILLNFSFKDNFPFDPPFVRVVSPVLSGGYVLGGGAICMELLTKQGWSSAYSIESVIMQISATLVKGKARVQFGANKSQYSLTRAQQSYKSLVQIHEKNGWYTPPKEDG
Sequence of UniProt Q96K49 (Q96K49 whole entry, looked up): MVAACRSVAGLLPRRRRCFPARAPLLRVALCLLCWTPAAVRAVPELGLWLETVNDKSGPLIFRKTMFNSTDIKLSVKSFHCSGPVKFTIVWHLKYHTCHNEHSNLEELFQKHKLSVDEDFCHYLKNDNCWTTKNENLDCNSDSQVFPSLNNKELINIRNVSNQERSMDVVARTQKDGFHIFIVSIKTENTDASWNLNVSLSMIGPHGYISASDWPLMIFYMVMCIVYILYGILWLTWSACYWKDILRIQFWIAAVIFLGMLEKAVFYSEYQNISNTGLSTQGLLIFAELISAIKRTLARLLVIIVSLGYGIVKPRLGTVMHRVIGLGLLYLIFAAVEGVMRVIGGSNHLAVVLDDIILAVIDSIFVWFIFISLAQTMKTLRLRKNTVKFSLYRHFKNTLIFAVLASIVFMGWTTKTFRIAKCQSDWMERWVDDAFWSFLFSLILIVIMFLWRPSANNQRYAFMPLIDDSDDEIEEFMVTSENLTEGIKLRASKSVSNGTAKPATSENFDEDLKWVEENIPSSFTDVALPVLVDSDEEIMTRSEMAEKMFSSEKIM
Sequence of UniProt O60701 (O60701 whole entry, looked up): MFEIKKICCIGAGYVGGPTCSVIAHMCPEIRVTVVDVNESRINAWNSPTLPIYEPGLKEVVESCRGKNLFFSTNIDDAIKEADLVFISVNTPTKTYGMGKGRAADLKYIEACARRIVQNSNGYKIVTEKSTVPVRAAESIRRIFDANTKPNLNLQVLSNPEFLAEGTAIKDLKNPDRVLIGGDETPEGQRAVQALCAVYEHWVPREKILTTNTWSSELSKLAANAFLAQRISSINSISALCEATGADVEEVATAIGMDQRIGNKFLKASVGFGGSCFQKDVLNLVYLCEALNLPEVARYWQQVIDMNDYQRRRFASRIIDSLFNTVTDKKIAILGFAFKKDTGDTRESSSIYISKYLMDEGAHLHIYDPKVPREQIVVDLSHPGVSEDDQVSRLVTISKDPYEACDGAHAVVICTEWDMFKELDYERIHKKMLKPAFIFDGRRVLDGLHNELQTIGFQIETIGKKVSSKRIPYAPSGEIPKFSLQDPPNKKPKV
Sequence of UniProt Q5VIR6 (Q5VIR6 whole entry, looked up): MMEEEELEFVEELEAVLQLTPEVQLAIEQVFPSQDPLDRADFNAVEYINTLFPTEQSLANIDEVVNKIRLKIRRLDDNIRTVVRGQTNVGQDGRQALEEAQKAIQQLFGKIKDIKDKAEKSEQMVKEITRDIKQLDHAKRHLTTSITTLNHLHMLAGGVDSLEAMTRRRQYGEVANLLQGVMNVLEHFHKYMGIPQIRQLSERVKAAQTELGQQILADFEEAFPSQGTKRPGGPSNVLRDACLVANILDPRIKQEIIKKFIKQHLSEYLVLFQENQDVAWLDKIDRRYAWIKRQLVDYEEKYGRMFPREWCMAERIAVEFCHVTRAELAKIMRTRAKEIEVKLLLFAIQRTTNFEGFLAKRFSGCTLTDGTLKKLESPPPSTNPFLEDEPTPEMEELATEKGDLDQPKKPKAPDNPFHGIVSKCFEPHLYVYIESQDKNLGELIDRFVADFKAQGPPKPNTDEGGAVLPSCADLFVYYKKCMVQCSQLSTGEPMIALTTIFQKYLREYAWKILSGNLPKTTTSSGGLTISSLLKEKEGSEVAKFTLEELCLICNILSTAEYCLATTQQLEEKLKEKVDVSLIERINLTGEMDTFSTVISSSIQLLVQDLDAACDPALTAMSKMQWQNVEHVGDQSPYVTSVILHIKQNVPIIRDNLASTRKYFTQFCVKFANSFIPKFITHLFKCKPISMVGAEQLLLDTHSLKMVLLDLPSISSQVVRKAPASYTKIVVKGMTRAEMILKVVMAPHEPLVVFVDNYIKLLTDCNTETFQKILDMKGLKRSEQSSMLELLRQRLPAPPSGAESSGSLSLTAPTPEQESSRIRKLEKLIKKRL
Sequence of UniProt Q15061 (Q15061 whole entry, looked up): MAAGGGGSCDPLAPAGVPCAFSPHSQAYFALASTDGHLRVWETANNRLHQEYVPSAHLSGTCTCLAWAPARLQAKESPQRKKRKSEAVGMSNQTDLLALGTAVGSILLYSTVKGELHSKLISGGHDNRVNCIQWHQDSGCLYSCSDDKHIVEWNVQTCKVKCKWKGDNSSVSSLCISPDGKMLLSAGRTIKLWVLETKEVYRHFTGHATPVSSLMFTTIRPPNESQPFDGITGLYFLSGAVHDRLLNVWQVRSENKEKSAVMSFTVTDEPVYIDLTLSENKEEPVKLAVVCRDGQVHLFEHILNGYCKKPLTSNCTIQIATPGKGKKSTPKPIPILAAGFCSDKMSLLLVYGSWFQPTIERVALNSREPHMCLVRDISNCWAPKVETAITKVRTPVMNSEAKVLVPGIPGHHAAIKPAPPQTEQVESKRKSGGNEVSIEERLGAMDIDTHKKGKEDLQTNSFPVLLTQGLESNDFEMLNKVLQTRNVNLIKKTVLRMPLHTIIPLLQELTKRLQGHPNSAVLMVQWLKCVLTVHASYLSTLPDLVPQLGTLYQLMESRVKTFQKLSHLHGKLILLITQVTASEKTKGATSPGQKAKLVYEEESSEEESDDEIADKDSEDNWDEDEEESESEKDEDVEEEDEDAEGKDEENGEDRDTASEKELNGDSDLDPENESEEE
Sequence of UniProt O75674 (O75674 whole entry, looked up): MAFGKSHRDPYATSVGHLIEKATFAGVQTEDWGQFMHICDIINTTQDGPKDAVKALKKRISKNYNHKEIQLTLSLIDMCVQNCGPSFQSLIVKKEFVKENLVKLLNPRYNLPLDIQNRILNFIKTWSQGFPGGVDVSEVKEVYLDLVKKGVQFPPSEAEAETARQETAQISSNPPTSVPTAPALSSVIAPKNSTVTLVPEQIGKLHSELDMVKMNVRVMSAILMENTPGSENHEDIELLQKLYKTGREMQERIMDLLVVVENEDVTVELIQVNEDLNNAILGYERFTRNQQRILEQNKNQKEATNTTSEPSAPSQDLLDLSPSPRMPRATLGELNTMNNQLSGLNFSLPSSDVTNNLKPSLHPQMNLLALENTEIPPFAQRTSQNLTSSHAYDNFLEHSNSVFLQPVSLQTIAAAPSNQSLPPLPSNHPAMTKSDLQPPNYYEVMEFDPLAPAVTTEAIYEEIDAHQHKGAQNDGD
Sequence of UniProt O14773 (O14773 whole entry, looked up): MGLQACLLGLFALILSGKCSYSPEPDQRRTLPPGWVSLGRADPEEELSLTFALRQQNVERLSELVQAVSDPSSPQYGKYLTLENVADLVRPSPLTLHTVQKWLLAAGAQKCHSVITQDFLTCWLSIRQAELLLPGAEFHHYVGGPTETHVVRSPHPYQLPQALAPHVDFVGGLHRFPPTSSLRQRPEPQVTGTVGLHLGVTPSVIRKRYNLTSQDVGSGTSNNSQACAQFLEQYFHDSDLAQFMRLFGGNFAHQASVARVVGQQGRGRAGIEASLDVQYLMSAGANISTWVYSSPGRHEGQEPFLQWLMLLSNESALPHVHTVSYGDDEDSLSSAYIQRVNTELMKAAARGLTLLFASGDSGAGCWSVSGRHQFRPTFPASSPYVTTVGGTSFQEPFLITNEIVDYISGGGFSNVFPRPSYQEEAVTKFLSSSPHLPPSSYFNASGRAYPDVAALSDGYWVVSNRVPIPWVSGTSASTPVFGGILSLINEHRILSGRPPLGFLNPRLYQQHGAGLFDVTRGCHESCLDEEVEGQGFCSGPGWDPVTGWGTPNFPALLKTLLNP
Sequence of UniProt Q8NDZ6 (Q8NDZ6 whole entry, looked up): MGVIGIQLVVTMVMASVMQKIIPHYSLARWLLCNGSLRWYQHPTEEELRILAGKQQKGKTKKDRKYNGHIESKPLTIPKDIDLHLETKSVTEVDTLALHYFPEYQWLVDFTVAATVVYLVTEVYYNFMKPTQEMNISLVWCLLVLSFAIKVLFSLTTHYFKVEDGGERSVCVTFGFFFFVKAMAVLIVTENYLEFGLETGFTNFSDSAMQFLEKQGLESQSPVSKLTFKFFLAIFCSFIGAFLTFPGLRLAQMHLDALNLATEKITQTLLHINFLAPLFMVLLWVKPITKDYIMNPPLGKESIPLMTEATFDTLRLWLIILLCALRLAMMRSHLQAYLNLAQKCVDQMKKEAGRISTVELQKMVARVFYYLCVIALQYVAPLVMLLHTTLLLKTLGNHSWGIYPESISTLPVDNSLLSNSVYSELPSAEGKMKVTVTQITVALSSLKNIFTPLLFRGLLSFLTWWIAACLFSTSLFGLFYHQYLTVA

Row | Target | log2 fold change (erlotinib) | log2 fold change [1] | log2 fold change [2] | log2 fold change [3] | log2 fold change [4] | log2 fold change [5] | log2 fold change [6] | log2 fold change [7] | log2 fold change [8] | log2 fold change [9]
1 | VWA8 (UniProt A3KMH1) | 0.077 | 0.037 | 0.017 | -0.036 | 0.108 | 0.008 | 0.017 | 0.069 | -0.009 | 0.042
2 | VPS51 (UniProt Q9UID3) | -0.003 | 0.123 | -0.02 | -0.01 | -0.002 | 0.035 | -0.014 | -0.016 | -0.029 | -0.02
3 | WBP4 (UniProt O75554) | 0 | -0.07 | 0.04 | 0.009 | -0.082 | 0.031 | -0.059 | -0.055 | 0.031 | 0.036
4 | TMEM177 (UniProt Q53S58) | 0.058 | 0.044 | 0.03 | -0.025 | 0.062 | -0.015 | -0.034 | 0.01 | 0.028 | 0.132
5 | VPS53 isoform 4 (UniProt Q5VIR6) | 0.06 | 0.094 | 0.003 | -0.04 | 0.107 | 0.048 | -0.083 | 0.022 | -0.021 | -0.004
6 | UGDH (UniProt O60701) | 0.004 | 0.134 | 0.128 | 0.023 | 0.046 | -0.174 | 0.017 | 0.043 | -0.063 | 0.009
7 | WDR61 (UniProt Q9GZS3) | 0.021 | 0.066 | 0.051 | 0.027 | 0.057 | -0.016 | 0.01 | 0 | 0.077 | 0.026
8 | VARS2, A0A0G2JL52 | 0.012 | 0.006 | -0.002 | 0 | 0.046 | -0.006 | 0.026 | 0.003 | 0.006 | -0.01
9 | TRMT10C (UniProt Q7L0Y3) | -0.015 | 0.066 | 0.09 | 0.062 | 0.009 | -0.007 | 0.036 | 0.036 | -0.008 | 0.009
10 | TRAPPC6B (UniProt Q86SZ2) | 0.026 | 0.07 | 0.315 (active) | -0.016 | 0.011 | -0.006 | -0.016 | -0.014 | -0.048 | 0.018
11 | USP9X (UniProt Q93008) | 0.012 | 0.06 | -0.012 | -0.029 | 0.026 | 0.008 | 0.013 | -0.033 | 0.002 | -0.002
12 | TMEM179B (UniProt Q7Z7N9) | 0.042 | -0.016 | 0.073 | 0.032 | -0.009 | 0.034 | -0.107 | -0.032 | -0.165 | -0.005
13 | TMEM161B (UniProt Q8NDZ6) | 0.037 | -0.074 | 0.013 | -0.021 | -0.054 | 0.018 | 0.159 | -0.026 | -0.053 | -0.03
14 | UBE2S (UniProt Q16763) | 0.01 | 0.064 | -0.025 | -0.021 | 0.052 | 0.014 | -0.008 | 0.014 | -0.02 | 0.029
15 | TXNIP (UniProt Q9H3M7) | 0.013 | 0.017 | 0.082 | 0.025 | 0.108 | 0.124 | 0.141 | 0.034 | 0.137 | 0.041
16 | UBE2Q1 (UniProt Q7Z7E8) | 0.058 | 0.006 | 0.059 | 0.017 | 0.019 | 0.061 | 0.014 | 0.026 | -0.016 | -0.037
17 | TOM1L1 (UniProt O75674) | 0.019 | -0.009 | -0.003 | 0.044 | -0.038 | 0.037 | -0.023 | -0.026 | 0.006 | 0.076
18 | WASHC3 (UniProt Q9Y3C0) | 0.029 | -0.015 | 0.053 | 0.007 | 0.12 | 0.036 | 0.017 | -0.114 | -0.041 | 0.059
19 | TNPO1 (UniProt Q92973) | -0.032 | 0.08 | 0.038 | 0.011 | -0.006 | 0.016 | 0.008 | -0.027 | -0.001 | 0
20 | TRIP10 isoform 2 (UniProt Q15642) | -0.116 | -0.002 | 0.112 | 0.094 | -0.069 | 0.055 | 0.326 | 0.055 | -0.089 | 0.014
21 | VPS13B (UniProt Q7Z7G8) | 0.032 | 0.024 | 0.028 | 0.009 | 0.048 | -0.025 | 0.032 | -0.017 | -0.052 | 0.058
22 | WDR43 (UniProt Q15061) | 0.001 | -0.003 | 0.008 | -0.001 | -0.028 | 0.015 | -0.008 | 0.017 | -0.013 | 0.042
23 | TMEM9 (UniProt Q9P0T7) | 0.014 | 0.008 | 0.254 | -0.021 | -0.034 | -0.117 | 0.037 | -0.004 | -0.053 | -0.025
24 | UGGT1 (UniProt Q9NYU2) | -0.027 | 0.016 | 0.007 | 0.007 | 0.018 | 0.014 | -0.012 | 0.019 | -0.015 | 0.005
25 | TMEM87B (UniProt Q96K49) | 0.035 | 0.059 | -0.069 | 0.013 | 0.003 | 0.055 | 0.009 | -0.143 | -0.06 | 0.047
26 | TSG101 (UniProt Q99816) | 0.022 | 0.054 | 0.051 | 0.027 | 0.046 | 0.004 | -0.032 | 0 | 0.003 | -0.006
27 | TTC33 (UniProt Q6PID6) | 0.065 | -0.035 | 0.019 | 0.001 | 0.176 | -0.107 | -0.045 | -0.038 | – | –
28 | TSEN2 (UniProt Q8NCE0) | 0.08 | -0.001 | -0.016 | 0.029 | 0.041 | 0.098 | 0.023 | 0.023 | -0.04 | 0.061
29 | TNFRSF10A (UniProt O00220) | -0.01 | -0.05 | -0.023 | -0.014 | 0.049 | -0.012 | -0.026 | 0.018 | -0.039 | -0.049
30 | TPP1 (UniProt O14773) | 0.013 | 0.009 | 0.059 | -0.015 | -0.007 | 0.024 | 0.034 | -0.014 | -0.012 | -0.017
